In PubChem BioAssay (NCATS) one finds Potency data, which are given here for eleven compounds.

For assay [1], the target named is Luciferin 4-monooxygenase (Photinus pyralis) (UniProt P08659). Nature of the assay: Biochemical firefly luciferase enzyme assay for NPC (AID 624030).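 Note: purified P. pyralis luciferase at 10 nM with luciferin and ATP substrate; nearly all actives have a fitted effect of over 70% in size.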 In short, it runs like this:
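Purified P. pyralis luciferase at 10 nM in 50 mM Tris Acetate (final), luminescence read within 5 minutes of enzyme addition to compounds. Activity normalised to PTC124 versus DMSO; concentration-response curves classed by r2, magnitude and activity.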

Another assay relates to CP215. Briefly: qHTS profiling for inhibitors of Plasmodium falciparum proliferation (AID 504749). Note: nearly all actives have a fitted effect of over 60% in size. Note: potency is the fitted concentration of half-maximal effect. Particulars: P. falciparum in erythrocytes, SYBR Green DNA, 72 h; series mostly up to 28.7 µM. The essentials:
(§1)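 Each compound contacts P. falciparum-infected red blood cells for 72 h at 37 C; lysis buffer (Tris, EDTA, saponin, Triton X, SYBR Green I) is added and fluorescence measured next morning; values normalized to controls.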
(In general: qHTS replaces the single test concentration by a dilution series.)

The subject of the next assay is CP260. The description is as above. Particulars: P. falciparum in erythrocytes, SYBR Green DNA, 72 h; series mostly up to 28.7 µM. The essentials:
as §1

A further assay relates to CP266. The description is as above. Conditions: P. falciparum in erythrocytes, SYBR Green DNA, 72 h; series mostly up to 28.7 µM. In short, it runs like this:
as §1

The subject of a further assay is CP268. Described as above. Conditions: P. falciparum in erythrocytes, SYBR Green DNA, 72 h; series mostly up to 28.7 µM. In short, it runs like this: as §1
A further assay relates to CP291. The assay is described as above. Particulars: P. falciparum in erythrocytes, SYBR Green DNA, 72 h; series mostly up to 28.7 µM. In short, it runs like this: as §1
Another assay concerns CP297. Described as above. Conditions: P. falciparum in erythrocytes, SYBR Green DNA, 72 h; series mostly up to 28.7 µM. In short, it runs like this: as §1
The next assay has as its system CP305. Described as above. Particulars: P. falciparum in erythrocytes, SYBR Green DNA, 72 h; series mostly up to 28.7 µM. The essentials: as §1
A further assay deals with CP335. Described as above. Particulars: P. falciparum in erythrocytes, SYBR Green DNA, 72 h; series mostly up to 28.7 µM. In short, it runs like this:
as §1

The test system of another assay is DIV17. Described as above. Conditions: P. falciparum in erythrocytes, SYBR Green DNA, 72 h; series mostly up to 28.7 µM. The essentials:
as §1

Another assay deals with FAB9. Described as above. Conditions: P. falciparum in erythrocytes, SYBR Green DNA, 72 h; series mostly up to 28.7 µM. The essentials:
as §1

For the next assay, the system named is GB4. The description is as above. Particulars: P. falciparum in erythrocytes, SYBR Green DNA, 72 h; series mostly up to 28.7 µM. The essentials: as §1
A further assay has as its system HB3. Described as above. Particulars: P. falciparum in erythrocytes, SYBR Green DNA, 72 h; series mostly up to 28.7 µM. The essentials: as §1
The test system of another assay is ICS. Described as above. Conditions: P. falciparum in erythrocytes, SYBR Green DNA, 72 h; series mostly up to 28.7 µM. The essentials: as §1
The next assay concerns JCK. The assay is described as above. Conditions: P. falciparum in erythrocytes, SYBR Green DNA, 72 h; series mostly up to 28.7 µM. The essentials: as §1
In the next assay the test system is P93_24. The description is as above. Conditions: P. falciparum in erythrocytes, SYBR Green DNA, 72 h; series mostly up to 28.7 µM. In short, it runs like this: as §1
A further assay concerns PC26. The description is as above. Particulars: P. falciparum in erythrocytes, SYBR Green DNA, 72 h; series mostly up to 28.7 µM. The essentials:
as §1

The test system of the next assay is PC49. The assay is described as above. Conditions: P. falciparum in erythrocytes, SYBR Green DNA, 72 h; series mostly up to 28.7 µM. In short, it runs like this:
as §1

The subject of the next assay is TAB109. The assay is described as above. Particulars: P. falciparum in erythrocytes, SYBR Green DNA, 72 h; series mostly up to 28.7 µM. The essentials:
as §1

The next assay concerns DIV14. The assay is described as above. Particulars: P. falciparum in erythrocytes, SYBR Green DNA, 72 h; series mostly up to 28.7 µM. In short, it runs like this: as §1

Results filed as inconclusive are left out. Active and inactive are the calls of the source. Calls come from the whole dose curve; as a rule, active = well fitted inhibition curve with a large enough effect; inconclusive = small, poorly fitted or top-dose-only effect; inactive = flat fitted curve, though single readings scatter.

Sequence of Luciferin 4-monooxygenase (Photinus pyralis) (P08659 whole entry, looked up): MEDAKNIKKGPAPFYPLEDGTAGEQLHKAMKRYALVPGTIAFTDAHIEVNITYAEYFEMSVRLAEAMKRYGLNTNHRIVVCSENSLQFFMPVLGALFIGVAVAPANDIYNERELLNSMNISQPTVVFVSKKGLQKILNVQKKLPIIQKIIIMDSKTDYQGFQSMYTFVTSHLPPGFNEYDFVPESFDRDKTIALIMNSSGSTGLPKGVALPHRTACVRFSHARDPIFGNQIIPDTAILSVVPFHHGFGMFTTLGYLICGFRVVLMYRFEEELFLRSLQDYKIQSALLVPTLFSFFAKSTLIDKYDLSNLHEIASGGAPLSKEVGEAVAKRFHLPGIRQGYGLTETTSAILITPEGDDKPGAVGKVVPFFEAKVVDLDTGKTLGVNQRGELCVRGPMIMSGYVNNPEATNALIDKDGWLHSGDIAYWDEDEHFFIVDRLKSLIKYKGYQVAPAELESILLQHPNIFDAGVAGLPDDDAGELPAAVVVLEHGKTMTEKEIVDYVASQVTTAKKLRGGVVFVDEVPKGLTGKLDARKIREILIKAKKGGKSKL

`NC(=O)C1CC2(NC(=O)NC2=O)c2cc(F)ccc2O1` (stereo unspecified): the Potency result (in [1]; in the assay with CP215; in the assay on CP260; in the assay on CP266; with CP268; in the assay on CP291) was “inactive” each time. Also, the Potency result in the assay on CP297, in the assay with CP305, in the assay on CP335, with DIV17, in the assay with FAB9 and in the assay on GB4 was “inactive” each time. The Potency entry in the assay on HB3, in the assay on ICS, in the assay on JCK, in the assay on P93_24, in the assay on PC26 and in the assay with PC49 was “inactive” throughout. Moreover, the Potency result in the assay on TAB109 was “inactive”.
On to `C=NC(C(=O)NC1C(=O)N2C1SC(C)(C)C2C(=O)O)c1ccccc1` (stereo unspecified), for which the Potency result (in [1]; with CP215; in the assay with CP260; with CP266; with CP268; in the assay with CP291) was “inactive” in each case. Further, the Potency result in the assay on CP297, with CP305, in the assay on CP335, in the assay on DIV14, with DIV17 and in the assay on FAB9 was “inactive” throughout. In addition, the Potency entry with GB4, in the assay with HB3, in the assay with ICS, in the assay with JCK, in the assay with P93_24 and in the assay on PC26 was “inactive” each time. Moreover, the Potency entry in the assay on PC49 and with TAB109 was “inactive” each time.
Take `C[C@H]1OC(OC2C(O)[C@@H](O)C(OC3C(O)[C@@H](O)C(O)O[C@@H]3CO)O[C@@H]2CO)[C@H](O)C(O)C1N[C@H]1C=C(CO)[C@@H](O)[C@H](O)C1O` (stereo partly specified): the Potency result (in assay [1]; in the assay on CP215; in the assay with CP260; in the assay with CP266; in the assay with CP268; with CP291) was “inactive” each time. Besides, the Potency entry in the assay on CP297, with CP305, in the assay on CP335, in the assay with DIV14, in the assay on DIV17 and in the assay on FAB9 was “inactive” each time. Also, the Potency entry with GB4, in the assay with HB3, with ICS, in the assay on JCK, in the assay on P93_24 and in the assay with PC49 was “inactive” in each case. For the same compound, the Potency result in the assay with TAB109 is “inactive”.
In the case of `CC1(Cn2ccnn2)[C@H](C(=O)O)N2C(=O)C[C@H]2S1(=O)=O` (stereo partly specified), the Potency result (in assay [1]; in the assay with CP215; in the assay with CP260; with CP266; in the assay with CP268; with CP291) was “inactive” in each case. The Potency entry with CP297, in the assay on CP305, in the assay with CP335, with DIV14, in the assay with DIV17 and in the assay on FAB9 was “inactive” each time. The Potency entry in the assay with GB4, with HB3, in the assay with ICS, in the assay with JCK, in the assay on P93_24 and with PC26 was “inactive” each time. Besides, the Potency result in the assay with PC49 and in the assay on TAB109 was “inactive” in each case.
Turning to `CC1(C)C2CC[C@]1(C)[C@@H](O)C2`, the Potency entry (in [1]; in the assay with CP215; in the assay with CP260; with CP266; with CP268; in the assay with CP291) was “inactive” in each case. The Potency result in the assay with CP297, with CP305, in the assay on CP335, in the assay on DIV14, in the assay on DIV17 and in the assay on FAB9 was “inactive” each time. In addition, the Potency result with GB4, with HB3, with ICS, in the assay on JCK, with P93_24 and with PC26 was “inactive” throughout. Also, the Potency entry in the assay with PC49 and in the assay with TAB109 was “inactive” in each case.
For the compound `NC(C(=O)O)c1ccc(O)cc1` (stereo unspecified), the Potency entry (in assay [1]; in the assay on CP215; in the assay on CP260; with CP266; in the assay with CP268; in the assay on CP291) was “inactive” in each case. For the same compound, the Potency result in the assay with CP297, in the assay with CP305, in the assay with CP335, in the assay on DIV14, with DIV17 and with FAB9 was “inactive” each time. Also, the Potency entry with GB4, in the assay on HB3, with ICS, with JCK, with P93_24 and in the assay with PC26 was “inactive” throughout. Besides, the Potency entry in the assay with PC49 and in the assay with TAB109 was “inactive” throughout.
With `CC[C@@]1(O)C[C@H](O[C@H]2C[C@@H](N(C)C)[C@@H](O[C@H]3C[C@@H](O)[C@@H](O[C@H]4CCC(=O)[C@@H](C)O4)[C@@H](C)O3)[C@@H](C)O2)c2c(cc3c(c2O)C(=O)c2c(O)cccc2C3=O)[C@H]1C(=O)OC`, in assay [1], the Potency entry is “inactive”. Moreover, the Potency in the assay on CP215 was 849 nM (active); with CP260 it was 39.8 nM (active); in the assay with CP266, 1200 nM (active); in the assay on CP268, 953 nM (active); in the assay on CP291 it was 849 nM (active); with CP297 it was 953 nM (active). The Potency was 601 nM (active) in the assay on CP305; 169 nM (active) in the assay on CP335; 379 nM (active) in the assay with DIV14; 478 nM (active) in the assay with DIV17; 891 nM (active) with FAB9; 601 nM (active) in the assay on GB4. In addition, the Potency with HB3 was 141 nM (active); in the assay on ICS, 44.7 nM (active); with JCK, 126 nM (active); with P93_24 it was 316 nM (active); in the assay on PC26, 1200 nM (active); in the assay with TAB109, 224 nM (active).
As to `CC(C)(C)C(=O)OCC(=O)C1CCC2C3CCC4=CC(=O)CCC4(C)C3CCC12C` (stereo unspecified), the Potency result (in assay [1]; in the assay with CP215; with CP260; with CP266; with CP268; in the assay on CP291) was “inactive” each time. For the same compound, the Potency result in the assay with CP297, in the assay on CP305, in the assay on CP335, in the assay with DIV14, in the assay with DIV17 and in the assay on FAB9 was “inactive” throughout. The Potency result in the assay with GB4, in the assay with HB3, with ICS, in the assay on JCK, with P93_24 and in the assay on PC26 was “inactive” each time. The Potency entry with PC49 and in the assay on TAB109 was “inactive” throughout.
Consider `CC(=O)NC1[C@H]([C@H](O)[C@H](O)CO)OC(C(=O)O)=C[C@H]1N=C(N)N` (stereo partly specified), for which the Potency result (in [1]; with CP215; in the assay on CP260; in the assay with CP266; in the assay with CP268; in the assay with CP291) was “inactive” throughout. Besides, the Potency entry in the assay with CP297, with CP305, in the assay on CP335, in the assay on DIV14, in the assay on DIV17 and in the assay on FAB9 was “inactive” throughout. Besides, the Potency result in the assay with GB4, in the assay on HB3, in the assay with ICS, in the assay on JCK, in the assay on P93_24 and in the assay on PC26 was “inactive” in each case. The Potency entry with PC49 and in the assay with TAB109 was “inactive” in each case.
Regarding `O=C(OC[C@@H]1O[C@@](O)(COC(=O)c2cccnc2)[C@H](OC(=O)c2cccnc2)[C@H]1OC(=O)c1cccnc1)c1cccnc1`, the Potency result (in assay [1]; in the assay on CP215; in the assay on CP260; in the assay on CP266; in the assay with CP268; in the assay with CP291) was “inactive” throughout. In addition, the Potency result in the assay on CP297, with CP305, with CP335, in the assay with DIV14, in the assay on DIV17 and with FAB9 was “inactive” in each case. The Potency result in the assay on GB4, in the assay with HB3, with ICS, in the assay on JCK, with P93_24 and in the assay on PC26 was “inactive” throughout. In addition, in the assay on PC49, the Potency result is “inactive”.
As to `CC(c1ncncc1F)[C@](O)(Cn1cncn1)c1ccc(F)cc1F` (stereo partly specified), the Potency result (in assay [1]; with CP215; in the assay on CP260; in the assay on CP266; in the assay with CP268; with CP291) was “inactive” each time. For the same compound, the Potency result in the assay on CP297, in the assay on CP305, in the assay with CP335, in the assay on DIV14, with DIV17 and in the assay with FAB9 was “inactive” in each case. Moreover, the Potency entry in the assay on GB4, in the assay on HB3, in the assay on ICS, in the assay on JCK, with P93_24 and with PC26 was “inactive” throughout. The Potency result in the assay with PC49 and in the assay with TAB109 was “inactive” in each case.
